Reference: the supplement of paper PMC11732987, “Enantioselective OTUD7B fragment discovery through chemoproteomics screening and high-throughput optimisation” (Communications Chemistry, 2025)

How the values were obtained:
Assay in all cases: log2 ratio of Biotin-Ahx-Ub-VS probe labelling (fragment/DMSO); higher = less target engagement (more negative = stronger competition), active = hit call of the paper (q ≤ 0.05, log2 ratio ≤ -1)
Settings in all cases: compound concentration: 200 uM; treatment time: 3 h
USP42 = molecular target: T1, USP42 (UniProt Q9H9J4)
T1 sequence (whole entry): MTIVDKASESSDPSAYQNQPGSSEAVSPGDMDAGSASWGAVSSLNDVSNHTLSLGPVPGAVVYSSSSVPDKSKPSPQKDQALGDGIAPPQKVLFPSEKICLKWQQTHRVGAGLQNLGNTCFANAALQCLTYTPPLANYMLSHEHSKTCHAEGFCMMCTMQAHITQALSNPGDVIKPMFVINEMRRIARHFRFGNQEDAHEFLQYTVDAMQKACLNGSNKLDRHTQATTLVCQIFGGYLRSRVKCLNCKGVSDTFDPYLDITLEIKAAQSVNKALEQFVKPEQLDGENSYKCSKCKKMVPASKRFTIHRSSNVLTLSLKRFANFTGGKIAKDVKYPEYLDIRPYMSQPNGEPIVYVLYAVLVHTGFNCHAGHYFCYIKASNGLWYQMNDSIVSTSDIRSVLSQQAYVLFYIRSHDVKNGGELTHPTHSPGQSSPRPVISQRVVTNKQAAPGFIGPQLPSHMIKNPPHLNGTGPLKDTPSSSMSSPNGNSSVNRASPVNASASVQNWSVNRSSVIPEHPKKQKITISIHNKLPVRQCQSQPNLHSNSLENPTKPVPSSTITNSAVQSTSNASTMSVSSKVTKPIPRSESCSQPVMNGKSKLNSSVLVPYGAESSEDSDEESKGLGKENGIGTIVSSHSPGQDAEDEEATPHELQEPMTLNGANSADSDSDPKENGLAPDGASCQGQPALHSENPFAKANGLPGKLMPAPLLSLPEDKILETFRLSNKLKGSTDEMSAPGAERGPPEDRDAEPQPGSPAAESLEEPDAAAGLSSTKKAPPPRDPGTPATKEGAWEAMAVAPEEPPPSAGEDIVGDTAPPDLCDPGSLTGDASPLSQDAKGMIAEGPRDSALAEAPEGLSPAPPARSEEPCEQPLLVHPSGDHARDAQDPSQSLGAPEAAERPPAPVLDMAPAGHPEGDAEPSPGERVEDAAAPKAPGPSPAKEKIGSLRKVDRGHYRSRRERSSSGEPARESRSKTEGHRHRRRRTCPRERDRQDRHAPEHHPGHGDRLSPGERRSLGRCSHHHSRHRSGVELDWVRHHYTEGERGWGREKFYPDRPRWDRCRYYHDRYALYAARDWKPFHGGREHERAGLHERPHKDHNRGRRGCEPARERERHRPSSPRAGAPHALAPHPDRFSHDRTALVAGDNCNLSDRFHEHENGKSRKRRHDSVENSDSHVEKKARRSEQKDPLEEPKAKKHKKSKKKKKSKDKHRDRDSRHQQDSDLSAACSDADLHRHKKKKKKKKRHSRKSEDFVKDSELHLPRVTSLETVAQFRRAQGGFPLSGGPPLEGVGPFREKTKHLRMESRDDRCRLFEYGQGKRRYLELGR
Outline: (§1)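 HEK293T lysate (495 µg per sample, in Tris/CHAPS/IGEPAL buffer with protease inhibitors) was exposed in triplicate for 3 h to fragment at 200 µM or to vehicle, then to Biotin-Ahx-Ub-VS at 0.5 µM final for 1 h. Labelled DUBs were enriched on NeutrAvidin, digested with LysC and trypsin, and analysed by diaPASEF LC-MS/MS. Spectronaut label-free quantities were normalised to the global median, and values are average log2 ratios of fragment over vehicle from an unpaired t-test. Only proteins with ≥2 unique peptides were used.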

USP46 = USP46 (UniProt P62068)
Outline: as §1

USP47 = molecular target: T2, USP47 (UniProt Q96K76)
T2 sequence (whole entry): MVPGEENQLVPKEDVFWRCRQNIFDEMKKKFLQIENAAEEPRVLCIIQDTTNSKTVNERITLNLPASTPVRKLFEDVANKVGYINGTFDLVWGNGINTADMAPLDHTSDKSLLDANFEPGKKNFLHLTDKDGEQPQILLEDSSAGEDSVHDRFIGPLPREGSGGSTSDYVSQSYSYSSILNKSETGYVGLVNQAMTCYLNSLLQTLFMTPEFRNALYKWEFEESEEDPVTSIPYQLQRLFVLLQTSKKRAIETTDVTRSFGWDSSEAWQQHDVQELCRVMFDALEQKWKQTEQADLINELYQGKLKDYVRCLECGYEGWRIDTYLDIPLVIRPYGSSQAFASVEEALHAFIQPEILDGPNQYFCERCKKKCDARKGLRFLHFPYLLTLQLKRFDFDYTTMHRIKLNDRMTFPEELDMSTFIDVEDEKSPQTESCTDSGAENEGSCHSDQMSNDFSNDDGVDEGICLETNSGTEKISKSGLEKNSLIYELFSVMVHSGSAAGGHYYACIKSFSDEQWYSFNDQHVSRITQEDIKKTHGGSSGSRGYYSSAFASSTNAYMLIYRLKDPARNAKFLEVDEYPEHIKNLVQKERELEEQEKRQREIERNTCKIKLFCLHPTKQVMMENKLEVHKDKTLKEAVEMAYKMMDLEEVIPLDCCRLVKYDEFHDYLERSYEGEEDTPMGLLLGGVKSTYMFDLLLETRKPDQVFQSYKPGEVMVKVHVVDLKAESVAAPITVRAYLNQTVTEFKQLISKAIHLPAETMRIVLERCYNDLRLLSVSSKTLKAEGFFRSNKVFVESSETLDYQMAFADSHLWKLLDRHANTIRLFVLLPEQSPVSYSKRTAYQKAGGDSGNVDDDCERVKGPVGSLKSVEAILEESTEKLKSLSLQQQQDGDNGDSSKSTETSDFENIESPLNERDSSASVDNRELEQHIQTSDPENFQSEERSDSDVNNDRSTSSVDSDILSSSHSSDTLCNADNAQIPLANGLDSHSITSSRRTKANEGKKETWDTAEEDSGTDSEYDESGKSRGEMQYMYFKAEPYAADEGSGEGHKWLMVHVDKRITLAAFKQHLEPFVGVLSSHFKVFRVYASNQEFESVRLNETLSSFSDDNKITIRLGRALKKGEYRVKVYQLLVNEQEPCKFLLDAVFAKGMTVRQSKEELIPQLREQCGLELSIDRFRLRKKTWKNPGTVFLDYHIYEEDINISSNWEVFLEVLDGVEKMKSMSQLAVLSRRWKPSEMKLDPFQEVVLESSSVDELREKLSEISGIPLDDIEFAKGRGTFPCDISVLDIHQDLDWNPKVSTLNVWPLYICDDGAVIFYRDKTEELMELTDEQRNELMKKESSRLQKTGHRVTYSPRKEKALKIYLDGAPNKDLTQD
Outline: as §1

USP48 = molecular target: T3, USP48 (UniProt Q86UV5)
T3 sequence (whole entry): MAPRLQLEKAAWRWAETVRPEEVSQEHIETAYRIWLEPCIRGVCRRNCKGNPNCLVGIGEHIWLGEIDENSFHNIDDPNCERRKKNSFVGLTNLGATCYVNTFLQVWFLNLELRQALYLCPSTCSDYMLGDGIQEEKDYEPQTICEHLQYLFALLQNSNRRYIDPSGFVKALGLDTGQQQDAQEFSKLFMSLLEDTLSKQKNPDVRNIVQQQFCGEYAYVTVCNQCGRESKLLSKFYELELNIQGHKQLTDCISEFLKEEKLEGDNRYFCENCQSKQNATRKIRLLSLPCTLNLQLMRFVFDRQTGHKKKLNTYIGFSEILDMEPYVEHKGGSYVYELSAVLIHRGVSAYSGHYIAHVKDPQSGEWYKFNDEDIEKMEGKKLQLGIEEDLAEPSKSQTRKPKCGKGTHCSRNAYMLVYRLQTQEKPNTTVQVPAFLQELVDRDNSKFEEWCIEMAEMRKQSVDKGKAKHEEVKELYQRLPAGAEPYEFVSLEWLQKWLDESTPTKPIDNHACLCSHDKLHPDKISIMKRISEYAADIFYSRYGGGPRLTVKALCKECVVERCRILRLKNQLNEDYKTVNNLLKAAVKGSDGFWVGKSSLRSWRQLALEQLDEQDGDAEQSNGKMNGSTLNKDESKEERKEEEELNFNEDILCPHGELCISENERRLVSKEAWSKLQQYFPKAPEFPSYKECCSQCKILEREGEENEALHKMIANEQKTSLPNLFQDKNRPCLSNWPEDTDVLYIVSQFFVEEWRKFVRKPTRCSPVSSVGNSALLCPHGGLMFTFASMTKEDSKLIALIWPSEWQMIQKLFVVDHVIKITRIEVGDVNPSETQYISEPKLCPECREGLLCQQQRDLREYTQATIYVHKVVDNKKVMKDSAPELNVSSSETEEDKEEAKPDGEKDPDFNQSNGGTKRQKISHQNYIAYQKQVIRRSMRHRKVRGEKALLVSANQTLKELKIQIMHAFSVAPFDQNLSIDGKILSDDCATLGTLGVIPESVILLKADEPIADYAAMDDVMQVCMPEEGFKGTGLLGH
Outline: as §1

USP5 = molecular target: T4, USP5 (UniProt P45974)
T4 sequence (whole entry): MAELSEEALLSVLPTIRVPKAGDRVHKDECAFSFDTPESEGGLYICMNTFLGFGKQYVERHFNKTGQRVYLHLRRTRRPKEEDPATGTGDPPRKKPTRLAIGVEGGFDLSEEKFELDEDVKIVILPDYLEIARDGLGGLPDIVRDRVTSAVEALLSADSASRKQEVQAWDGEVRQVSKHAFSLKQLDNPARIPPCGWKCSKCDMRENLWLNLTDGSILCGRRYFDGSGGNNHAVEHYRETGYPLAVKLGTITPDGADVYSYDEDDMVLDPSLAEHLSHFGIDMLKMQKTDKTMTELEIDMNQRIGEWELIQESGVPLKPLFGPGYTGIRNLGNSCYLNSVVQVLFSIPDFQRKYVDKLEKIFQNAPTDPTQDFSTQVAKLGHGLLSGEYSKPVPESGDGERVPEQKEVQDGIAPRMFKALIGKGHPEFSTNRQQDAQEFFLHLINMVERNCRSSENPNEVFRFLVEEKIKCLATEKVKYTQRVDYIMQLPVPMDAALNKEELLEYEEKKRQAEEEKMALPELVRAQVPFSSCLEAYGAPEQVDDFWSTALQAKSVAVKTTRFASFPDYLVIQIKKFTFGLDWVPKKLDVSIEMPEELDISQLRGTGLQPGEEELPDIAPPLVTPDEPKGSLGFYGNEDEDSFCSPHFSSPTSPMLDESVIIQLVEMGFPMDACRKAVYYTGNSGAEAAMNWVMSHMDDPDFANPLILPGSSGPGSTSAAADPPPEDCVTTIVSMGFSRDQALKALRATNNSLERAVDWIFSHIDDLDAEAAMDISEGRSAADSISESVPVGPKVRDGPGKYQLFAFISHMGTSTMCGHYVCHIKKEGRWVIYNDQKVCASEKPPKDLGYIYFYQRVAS
Outline: as §1

USP54 = USP54 (UniProt Q70EL1)
Outline: as §1

USP7 = USP7 (UniProt Q93009)
Outline: as §1

USP8 = molecular target: T5, USP8 (UniProt P40818)
T5 sequence (whole entry): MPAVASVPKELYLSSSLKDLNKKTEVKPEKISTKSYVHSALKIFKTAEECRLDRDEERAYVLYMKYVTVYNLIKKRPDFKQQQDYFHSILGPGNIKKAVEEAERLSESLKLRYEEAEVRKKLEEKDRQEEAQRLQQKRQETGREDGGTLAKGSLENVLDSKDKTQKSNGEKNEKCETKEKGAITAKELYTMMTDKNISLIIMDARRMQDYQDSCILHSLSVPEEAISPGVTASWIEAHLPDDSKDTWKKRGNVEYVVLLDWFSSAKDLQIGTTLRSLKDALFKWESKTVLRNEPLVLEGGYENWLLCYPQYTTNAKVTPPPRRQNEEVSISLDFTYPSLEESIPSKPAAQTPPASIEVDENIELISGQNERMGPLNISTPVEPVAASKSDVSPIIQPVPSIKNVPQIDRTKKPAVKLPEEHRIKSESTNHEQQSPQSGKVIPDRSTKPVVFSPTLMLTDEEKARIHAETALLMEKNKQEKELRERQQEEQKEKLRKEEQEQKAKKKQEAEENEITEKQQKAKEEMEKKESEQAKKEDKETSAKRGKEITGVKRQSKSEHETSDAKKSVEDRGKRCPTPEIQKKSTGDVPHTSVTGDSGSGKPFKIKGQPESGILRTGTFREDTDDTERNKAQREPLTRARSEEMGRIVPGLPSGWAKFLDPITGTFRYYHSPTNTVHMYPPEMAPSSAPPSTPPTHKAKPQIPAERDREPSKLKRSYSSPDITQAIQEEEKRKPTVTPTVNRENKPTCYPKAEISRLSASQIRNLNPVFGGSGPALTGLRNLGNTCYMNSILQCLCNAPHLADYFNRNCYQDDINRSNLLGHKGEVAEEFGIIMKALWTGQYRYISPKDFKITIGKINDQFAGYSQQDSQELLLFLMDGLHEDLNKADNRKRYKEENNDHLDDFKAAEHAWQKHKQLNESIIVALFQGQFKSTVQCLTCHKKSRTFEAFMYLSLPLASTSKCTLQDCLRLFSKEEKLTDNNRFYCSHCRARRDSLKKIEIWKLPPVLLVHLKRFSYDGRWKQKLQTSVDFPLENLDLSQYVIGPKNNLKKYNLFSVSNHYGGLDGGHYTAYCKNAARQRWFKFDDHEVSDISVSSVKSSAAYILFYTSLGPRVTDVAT
Outline: as §1

USP9X = USP9X (UniProt Q93008)
Outline: as §1

UniProt O00487 = molecular target: UniProt O00487
Outline: as §1

Measured: log2 ratio of Biotin-Ahx-Ub-VS probe labelling

USP7, sequence (Q93009 whole entry, looked up): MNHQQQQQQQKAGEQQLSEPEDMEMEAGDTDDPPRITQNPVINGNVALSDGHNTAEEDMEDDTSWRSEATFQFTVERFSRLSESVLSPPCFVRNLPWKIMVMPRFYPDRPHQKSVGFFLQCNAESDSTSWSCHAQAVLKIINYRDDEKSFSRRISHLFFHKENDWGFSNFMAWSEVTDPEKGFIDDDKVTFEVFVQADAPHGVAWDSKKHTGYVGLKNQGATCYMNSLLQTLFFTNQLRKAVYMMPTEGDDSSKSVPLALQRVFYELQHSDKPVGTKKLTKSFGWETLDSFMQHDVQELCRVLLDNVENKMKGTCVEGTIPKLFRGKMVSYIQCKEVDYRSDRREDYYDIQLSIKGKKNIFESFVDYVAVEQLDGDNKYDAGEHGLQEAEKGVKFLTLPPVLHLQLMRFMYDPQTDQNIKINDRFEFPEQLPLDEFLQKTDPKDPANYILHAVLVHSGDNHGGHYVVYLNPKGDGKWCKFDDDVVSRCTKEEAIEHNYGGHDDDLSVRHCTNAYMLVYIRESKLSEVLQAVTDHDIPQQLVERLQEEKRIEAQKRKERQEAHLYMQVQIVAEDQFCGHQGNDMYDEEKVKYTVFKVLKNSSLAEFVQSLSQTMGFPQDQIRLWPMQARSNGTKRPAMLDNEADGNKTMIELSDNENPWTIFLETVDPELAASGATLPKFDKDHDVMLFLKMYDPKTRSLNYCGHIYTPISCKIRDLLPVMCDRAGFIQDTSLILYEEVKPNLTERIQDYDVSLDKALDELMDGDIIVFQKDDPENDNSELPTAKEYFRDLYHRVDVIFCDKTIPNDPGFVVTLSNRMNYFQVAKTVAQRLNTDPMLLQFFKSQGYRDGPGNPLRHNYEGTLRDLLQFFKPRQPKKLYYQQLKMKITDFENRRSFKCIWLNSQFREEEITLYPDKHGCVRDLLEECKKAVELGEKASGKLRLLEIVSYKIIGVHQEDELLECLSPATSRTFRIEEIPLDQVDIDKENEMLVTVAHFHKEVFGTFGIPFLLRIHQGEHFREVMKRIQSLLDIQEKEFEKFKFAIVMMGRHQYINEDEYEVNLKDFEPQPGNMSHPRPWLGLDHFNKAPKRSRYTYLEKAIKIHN
USP9X, sequence (Q93008 whole entry): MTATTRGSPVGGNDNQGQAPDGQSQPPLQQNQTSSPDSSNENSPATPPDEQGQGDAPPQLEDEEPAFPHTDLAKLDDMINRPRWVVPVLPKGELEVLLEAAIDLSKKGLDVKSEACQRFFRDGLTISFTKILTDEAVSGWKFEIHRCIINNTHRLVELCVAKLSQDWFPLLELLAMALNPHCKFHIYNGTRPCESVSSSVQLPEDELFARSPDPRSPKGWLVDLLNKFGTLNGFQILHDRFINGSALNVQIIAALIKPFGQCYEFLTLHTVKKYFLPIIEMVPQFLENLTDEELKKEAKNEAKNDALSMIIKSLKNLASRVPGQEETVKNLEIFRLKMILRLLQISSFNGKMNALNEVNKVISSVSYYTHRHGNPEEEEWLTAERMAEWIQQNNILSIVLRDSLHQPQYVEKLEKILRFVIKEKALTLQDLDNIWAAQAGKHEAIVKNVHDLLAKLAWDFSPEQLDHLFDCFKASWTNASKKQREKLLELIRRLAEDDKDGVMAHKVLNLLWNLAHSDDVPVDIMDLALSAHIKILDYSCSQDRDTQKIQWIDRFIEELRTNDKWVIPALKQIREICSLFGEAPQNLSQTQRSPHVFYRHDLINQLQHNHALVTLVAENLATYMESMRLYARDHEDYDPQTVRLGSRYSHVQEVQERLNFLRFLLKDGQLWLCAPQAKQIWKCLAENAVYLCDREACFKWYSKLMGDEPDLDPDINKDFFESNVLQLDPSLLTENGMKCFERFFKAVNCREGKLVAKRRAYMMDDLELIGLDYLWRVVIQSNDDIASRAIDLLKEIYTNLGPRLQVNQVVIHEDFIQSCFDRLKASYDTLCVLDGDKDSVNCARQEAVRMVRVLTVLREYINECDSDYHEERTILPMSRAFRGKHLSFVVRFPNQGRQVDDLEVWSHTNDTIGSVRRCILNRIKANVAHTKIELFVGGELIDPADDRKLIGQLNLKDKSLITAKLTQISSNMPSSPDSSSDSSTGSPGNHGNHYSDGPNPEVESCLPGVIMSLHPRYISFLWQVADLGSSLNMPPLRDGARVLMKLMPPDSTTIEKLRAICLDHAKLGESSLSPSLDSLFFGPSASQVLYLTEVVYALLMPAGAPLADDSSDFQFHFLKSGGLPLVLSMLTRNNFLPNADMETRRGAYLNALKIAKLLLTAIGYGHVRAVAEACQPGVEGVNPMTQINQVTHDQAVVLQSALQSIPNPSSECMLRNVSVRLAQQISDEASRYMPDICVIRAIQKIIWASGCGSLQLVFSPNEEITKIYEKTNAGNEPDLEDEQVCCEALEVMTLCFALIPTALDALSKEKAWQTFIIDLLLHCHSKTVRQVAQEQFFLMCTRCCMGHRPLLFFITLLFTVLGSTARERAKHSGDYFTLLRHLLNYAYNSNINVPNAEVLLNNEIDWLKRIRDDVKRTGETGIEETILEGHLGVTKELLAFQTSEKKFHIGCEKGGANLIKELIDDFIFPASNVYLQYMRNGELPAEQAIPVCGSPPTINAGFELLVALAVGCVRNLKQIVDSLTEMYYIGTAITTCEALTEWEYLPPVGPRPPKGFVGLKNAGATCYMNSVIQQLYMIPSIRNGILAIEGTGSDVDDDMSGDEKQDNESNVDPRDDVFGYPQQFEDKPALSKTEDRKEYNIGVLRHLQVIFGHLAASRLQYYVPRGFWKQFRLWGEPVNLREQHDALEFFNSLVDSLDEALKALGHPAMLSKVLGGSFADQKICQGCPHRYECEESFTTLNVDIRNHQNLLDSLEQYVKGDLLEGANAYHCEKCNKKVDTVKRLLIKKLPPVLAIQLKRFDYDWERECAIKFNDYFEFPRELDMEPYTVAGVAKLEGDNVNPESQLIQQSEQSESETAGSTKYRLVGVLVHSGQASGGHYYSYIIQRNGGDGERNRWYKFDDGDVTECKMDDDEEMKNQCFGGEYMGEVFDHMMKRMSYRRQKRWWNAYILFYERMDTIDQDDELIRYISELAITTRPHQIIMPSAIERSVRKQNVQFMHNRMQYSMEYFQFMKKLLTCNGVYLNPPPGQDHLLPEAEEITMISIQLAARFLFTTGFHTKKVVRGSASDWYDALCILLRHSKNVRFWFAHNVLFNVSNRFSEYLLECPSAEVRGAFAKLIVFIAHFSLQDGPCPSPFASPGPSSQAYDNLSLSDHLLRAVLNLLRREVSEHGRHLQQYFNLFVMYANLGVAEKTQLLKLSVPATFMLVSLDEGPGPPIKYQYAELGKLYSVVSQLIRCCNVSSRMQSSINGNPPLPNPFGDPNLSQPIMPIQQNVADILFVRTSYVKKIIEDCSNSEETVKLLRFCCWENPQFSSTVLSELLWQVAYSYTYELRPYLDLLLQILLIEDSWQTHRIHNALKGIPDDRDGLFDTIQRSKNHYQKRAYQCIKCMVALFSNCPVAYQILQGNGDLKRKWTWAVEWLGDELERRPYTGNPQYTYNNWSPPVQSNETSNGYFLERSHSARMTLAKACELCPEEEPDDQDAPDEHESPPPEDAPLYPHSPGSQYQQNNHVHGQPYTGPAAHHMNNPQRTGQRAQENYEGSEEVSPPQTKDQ
USP46, sequence (P62068 whole entry): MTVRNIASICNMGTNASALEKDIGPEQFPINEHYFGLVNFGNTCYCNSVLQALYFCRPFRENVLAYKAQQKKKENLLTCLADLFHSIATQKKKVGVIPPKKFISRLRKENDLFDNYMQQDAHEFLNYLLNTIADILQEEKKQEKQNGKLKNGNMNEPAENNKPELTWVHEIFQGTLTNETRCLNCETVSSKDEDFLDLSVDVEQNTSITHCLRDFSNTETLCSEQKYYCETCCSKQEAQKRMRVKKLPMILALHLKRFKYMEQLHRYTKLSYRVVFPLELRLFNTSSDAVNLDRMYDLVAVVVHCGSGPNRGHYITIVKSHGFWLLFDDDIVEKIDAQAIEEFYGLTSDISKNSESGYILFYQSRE
UniProt O00487, sequence (O00487 whole entry): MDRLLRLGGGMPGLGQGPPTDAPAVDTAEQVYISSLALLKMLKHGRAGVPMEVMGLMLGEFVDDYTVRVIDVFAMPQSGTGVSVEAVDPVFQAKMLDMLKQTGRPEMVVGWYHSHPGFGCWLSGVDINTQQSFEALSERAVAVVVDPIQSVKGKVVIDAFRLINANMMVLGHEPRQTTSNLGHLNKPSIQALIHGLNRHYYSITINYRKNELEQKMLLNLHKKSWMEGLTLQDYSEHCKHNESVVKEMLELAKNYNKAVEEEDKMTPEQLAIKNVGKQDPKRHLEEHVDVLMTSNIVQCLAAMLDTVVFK

O=C(CCl)N1CCC(c2noc3cc(F)ccc23)CC1
inactive: USP42 0.542 | USP46 -0.343 | USP47 -0.18 | USP48 -0.806 | USP5 0.182 | USP54 0.351 | USP8 -0.0714 | USP9X -0.201 | UniProt O00487 -0.0622
active: USP7 -1.81
